Source: PubChem BioAssay (NCI)
About 83,000 compounds went through this panel and 20% of them were active in at least one assay; those are over-represented in the sample as a whole.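 Negative percent growth values reflect cell death: -40 means 40% of the cells present at the start died, and -100 means all died.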 A number with no mark means an inactive call. Active and inactive are the calls of the source. The calls were made as follows: active = growth percent below 10; inactive = the rest.

Assays:
Assay in all cases: NCI-60 one-dose screen, 48 h (100 = growth as untreated, 0 = no growth, -100 = all killed)
[1] = tested on: SR leukemia; conditions: 10 µM unless noted
[2] = tested on: RPMI-8226 leukemia; conditions: 10 µM unless noted
[3] = tested on: OVCAR-8 ovarian; conditions: 10 µM unless noted
[4] = tested on: OVCAR-5 ovarian; conditions: 10 µM unless noted
[5] = tested on: OVCAR-4 ovarian; conditions: 10 µM
[6] = tested on: SK-OV-3 ovarian; conditions: 10 µM unless noted
[7] = tested on: OVCAR-3 ovarian; conditions: 10 µM unless noted
[8] = tested on: HS 578T breast; conditions: 10 µM unless noted
[9] = tested on: NCI/ADR-RES ovarian; conditions: 10 µM unless noted
[10] = tested on: T-47D breast; conditions: 10 µM unless noted
[11] = tested on: BT-549 breast; conditions: 10 µM unless noted
[12] = tested on: MDA-MB-435 melanoma; conditions: 10 µM unless noted
[13] = tested on: SW-620 colon; conditions: 10 µM unless noted
[14] = tested on: MCF7 breast; conditions: 10 µM unless noted
[15] = tested on: HCT-116 colon; conditions: 10 µM unless noted
[16] = tested on: HCC-2998 colon; conditions: 10 µM unless noted
[17] = tested on: KM12 colon; conditions: 10 µM unless noted
[18] = tested on: IGROV1 ovarian; conditions: 10 µM unless noted

| Compound | growth [1] | growth [2] | growth [3] [%] | growth [4] [%] | growth [5] | growth [6] [%] | growth [7] | growth [8] | growth [9] | growth [10] | growth [11] | growth [12] | growth [13] | growth [14] | growth [15] | growth [16] | growth [17] | growth [18] |
| --- | --- | --- | --- | --- | --- | --- | --- | --- | --- | --- | --- | --- | --- | --- | --- | --- | --- | --- |
| COc1c(C(C)=O)c(OCCCCOc2c(C(C)=O)c(OC)c3ccoc3c2OC)c(OC)c2occc12 | 72.7% | 47.3% | 45.3 | 120 | 59.2% | 105 | 61.4% | 93.9% | 22.9% | 23% | 98.8% | 57.9% | 93.4% | 64.4% | 78% | 76.7% | 50.4% |  |
| CCOC(=O)c1c[nH]c2cc(OCC3CC3)c(OCC3CC3)cc2c1=O | 104% | 103% | 99.5 | 102 | 118% | 110 | 109% | 103% | 111% | 109% | 113% | 107% | 100% | 104% | 111% | 107% | 95.7% |  |
| N/C(=N\c1nc2ccccc2[nH]1)NC(=O)Cc1cccc2ccccc12 | 115% | 92.9% | 27.5 | 88.6 | 70.6% | 92.5 | 120% | 84.1% | 79.9% | 71.4% | 85.3% | 94.3% | 85.6% | 59.4% | 67.4% | 103% | 82% |  |
| Nc1ccc(Cl)c([N+](=O)[O-])c1 | 90.1% | 97.8% | 101 | 86 | 97.4% | 108 | 114% | 110% | 105% | 91.9% | 95.1% | 95.1% | 104% | 101% | 97.7% | 94.4% | 96.1% |  |
| C=C(C)C1CCC2(C(=O)O)CCC3(C)C(CCC4C5(C)CCC(OC(=O)NCc6ccccc6)C(C)(C)C5CCC43C)C12 (stereo not drawn) | 41.7% | 8.22% (active) | 45.5 | 75.6 | 30.7% | 68.9 | 19% | 84.7% | 44.8% | 33.9% | 64.8% | 58.7% | 34.9% | 35.9% | 18% | 51.3% | 28.1% |  |
| CC1(C)C(=NO)C(C)(C)C1=NO | 103% | 76.2% | 113 | 103 | 115% | 125 | 117% |  | 106% | 121% | 116% | 92.2% | 100% | 106% | 103% | 98% | 118% |  |
| Clc1ccc2nc(-c3ccc(-c4ccc(/C=N/NC5=NCCN5)cc4)s3)cn2c1 | 8.33% (active) | 53.5% | 102 | 107 | 87.1% |  | 109% | 92.6% | 99.3% | 92.6% | 91.6% | 101% | 29.7% | 79.4% | 86.8% | 109% | 103% | 94.6% |
| COc1cc2c(c(OC)c1OC)-c1cc(I)c(O)cc1[C@@H](NC(C)=O)CC2 | 33.2% | 12.9% | 12.6 | 49.2 | 37.3% |  | 17.5% | 76.4% | 25.4% | 69.5% | 3.61% (active) | 6.18% (active) | 31.4% | 12.5% | 11.9% | 20.8% | 15.1% | -3.77% (active) |
| CCCCCCCCN(CCCCCCCC)CC(O)c1ccc(Cl)c(C)c1Cl (stereo not drawn) | 52.6% | 72.8% | 93.6 | 84.1 | 93.5% | 77.5 | 88.9% |  | 89.6% | 75.9% | 117% | 91.4% | 44.5% | 90.4% | 63.5% | 85.3% | 79.6% |  |
| CCCCOC(=O)c1cccc([N+](=O)[O-])c1 | 132% | 90.2% | 100 | 97.9 | 113% | 109 | 114% | 114% |  | 110% | 104% | 103% | 103% | 115% | 113% | 98.5% | 108% |  |
| CCN(CC)CCCNCc1cc(-c2ccccc2)nc2ccccc12 | 4.37% (active) | 20% | 35.1 | 109 | 56.3% | 92.4 |  |  | -32% (active) | 53.4% | 75.9% | 53.3% | 24.2% | 35.7% | 7.25% (active) | 101% | 82.6% |  |
| COc1cc(NCc2cn(-c3ccc(C(=O)O)cc3)nc2-c2ccc(C(=O)O)cc2)cc(OC)c1OC | 114% | 93.2% | 101 | 94.8 | 94.4% |  | 106% | 95.6% | 107% | 93.7% | 96.2% | 102% | 92% | 93.3% | 97.5% | 104% | 100% | 97.1% |
| CCOC(CNC(=O)c1cccc([N+](=O)[O-])c1)OCC | 95.4% | 141% | 95.3 | 101 | 109% | 108 | 96.5% |  | 97.9% | 92.1% | 60.5% | 103% | 102% | 87.2% |  |  | 112% |  |
| CCN(CC)CCS(=O)(=O)CCNc1ccnc2cc(Cl)ccc12 | 6.28% (active) | -4.96% (active) | 14.5 | 18.6 | 24.7% | 22.5 | -14.9% (active) |  | -14.2% (active) | 43.4% | -0.495% (active) | 3.99% (active) | 7.17% (active) | 26.9% | 6.59% (active) | -13.5% (active) | -24.5% (active) |  |
| Nc1ccc(NC(=O)c2ccccc2)c2c1C(=O)c1ccccc1C2=O | 96.8% | 102% | 96.9 | 117 | 103% | 112 | 96.5% |  | 99.6% | 107% | 101% | 98.2% | 98.3% | 81.6% | 101% |  | 96% |  |
| CCCCN(CC)CC(CC)Nc1cc(OC)cc2cccnc12 (stereo not drawn) | 113% | 105% | 103 | 103 | 115% | 127 | 107% |  | 101% | 110% | 110% | 102% |  | 98.5% | 105% |  | 107% |  |
| CC1=CC[C@@H]2C(C)(C)C(=O)CC[C@@]2(C)[C@@H]1COc1ccc2ccc(=O)oc2c1 | 77.9% | 45.9% | 51.1 | 98 | 23.1% |  | 72.5% | 77.6% | 28.4% | 6.17% (active) | 55.9% | 80.5% | 101% | 87.8% | 79.5% | 83.6% | 63% | 77.9% |
| CCN(CC)CCCC(C)Nc1c2ccc(C)cc2nc2ccc(OC)cc12 (stereo not drawn) | 4.33% (active) | 1.21% (active) | 34.3 | 76.2 | -6.2% (active) | 55.7 |  | 0.397% (active) | 64% | 70.7% | 73% | 10.2% | -41.4% (active) | 4.31% (active) | 16.6% | 34.9% | 16.4% |  |
| O=C(Nc1ccc(CN2CCOCC2)c(C(F)(F)F)c1)c1nc2ccc3[nH]ncc3c2c2c1CCCC2 | 95.8% | 83.3% | 93.5 | 104 | 91% |  | 102% | 95.7% | 96.3% | 62.6% | 136% | 96.6% | 99.4% | 83.1% | 79.4% | 116% | 83.9% | 95.8% |
